The record followed here is PubChem BioAssay (NCI).

This is part of a sample that, as a whole, favours compounds with a hit. Of some 83,000 tested, about 20% had one in any assay.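 In brief: 96-well plates, 48 h treatment, single concentration, percent growth endpoint.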 Activity calls are given as the source filed them. Rule for the calls: active = growth percent below 10; inactive = the rest.

The subject of the assay is MDA-MB-468 breast. Put plainly: NCI-60 one-dose screen, 48 h (100 = growth as untreated, 0 = no growth, -100 = all killed). The note with it: 10 µM unless noted.
Take `Cc1ccc(-c2nnc3sc(C4=Cc5ccccc5OC=C4)nn23)cc1`: the growth was 109% (inactive).
The result for `Cc1ccc(C(=O)c2ccc(CC(=O)N=Nc3c(O)[nH]c4ccc(OC(F)(F)F)cc34)n2C)cc1` reads 108% (inactive); that for `Nc1ccn(Cc2nnc(CCC(=O)c3nc4ccccc4[nH]3)o2)c(=O)n1`, 79% (inactive).
The same measure for `COc1ccc(OC)c2c1CCC1(C2)NC(=O)NC1=O` (centres undefined): 106% (inactive); for `Cc1cc(N/N=C/c2nc(-c3ccccc3)oc2C)c2cc(Cl)ccc2n1`: -74.7% (active).
The result for `CN(C)c1ccc(N2Cc3ccccc3OC3=C2C(=O)c2c(O)ccc(O)c2C3=O)cn1` reads -59.4% (active); that for `CCn1c(Cc2ccccc2Nc2c(Cl)cccc2Cl)nnc1SCC(=O)NN1C(=O)/C(=C/c2cccc(OC)c2OC)SC1=S`, 99.5% (inactive); that for `Cn1cc(-c2ccc3c(c2)ncn3-c2ccc(CC(=O)Nc3cc(C(C)(C)C)on3)cc2)cn1`, 35.5% (inactive).
In the case of `COc1ccc(C(O)c2cc3c(N)c(C(=O)Nc4cccc(Br)c4)sc3nc2C)cc1` (centres undefined), the growth was 19.6% (inactive).
The result for `COc1cccc(-c2nc3sccn3c2-c2ccnc(NCCN3CCCNS3(=O)=O)n2)c1` reads 102% (inactive); that for `COc1ccc(-c2cnc(-c3ccc(Cl)cc3)[nH]2)cc1OC`, 84.7% (inactive).
For `CCc1ccc(CCC(=O)Nc2ncc(Cc3ccccc3)s2)o1`, the growth was 28.1% (inactive).
With `O=c1sc2ncnc3ncn1c32`, the growth was 8.83% (active).
The same measure for `C=C1C(=O)O[C@H]2[C@H]1CC/C(COC(=O)NCc1ccc(Cn3c(=O)sn(-c4ccc(OC)cc4)c3=O)cc1)=C\CC[C@@]1(C)O[C@@H]21`: 17.9% (inactive).
